For 28 compounds, AC50 and outcome results are on record in PubChem BioAssay (EPA / NIEHS).

Test [1] in a line: ATG_EGR_CIS: Attagene CIS-FACTORIAL HepG2 Assay for human Early Growth Response 1 (EGR1) (AID 2282938). The settings on record: HepG2 Attagene CIS-FACTORIAL EGR reporter mRNA; actives raise or lower the signal. A digest of the protocol: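 HepG2 cells transiently transfected with cis-element-driven multiplexed reporter units, dosed for 24 h. EGR1-element reporter mRNA quantified by RT-PCR, 6-FAM labelling, HpaI digestion and capillary electrophoresis; bidirectional fit versus DMSO.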

Test [2] is described as follows: ATG_M_19_CIS: Attagene CIS-FACTORIAL HepG2 Assay for M19 Transcription Factor (Internal Marker) (AID 2282939). The settings on record: HepG2 Attagene CIS-FACTORIAL M19 internal marker reporter; actives raise or lower the signal. A digest of the protocol: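 Internal marker readout, fitted in both directions against DMSO, from HepG2 cells carrying transfected cis-element reporter constructs; RT-PCR and capillary electrophoresis of reporter mRNA after 24 h exposure.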

Test [3] is described as follows: ATG_ERE_CIS: Attagene CIS-FACTORIAL HepG2 Assay for Estrogen Response Element (ERE) (AID 2282940). The settings on record: HepG2 ERE cis-reporter, Attagene RNA transcript; actives raise or lower the signal. The method, boiled down: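 After 24 h compound treatment, RNA from transfected HepG2 cells was reverse-transcribed, reporter cDNA PCR-amplified, FAM-labelled, HpaI-cut and resolved by capillary electrophoresis. ERE-driven cis reporter transcripts reflect endogenous factors; gain or loss scored against DMSO.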

Test [4] in a line: ATG_Ets_CIS: Attagene CIS-FACTORIAL HepG2 Assay for human Erythroblast Transformation Specific (ETS) (AID 2282941). The settings on record: HepG2 ETS cis-reporter transcription, actives raise or lower the signal. A digest of the protocol:
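Human HepG2 hepatoma cells were transiently transfected with promoter-driven reporter constructs and treated for 24 hours. Reporter transcripts were quantified by RT-PCR with fluorescent primer extension; bidirectional curve fitting used DMSO as reference.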

Test [5] addresses Hepatocyte nuclear factor 3-beta (Homo sapiens) (UniProt Q9Y261). Put plainly: ATG_FoxA2_CIS: Attagene CIS-FACTORIAL HepG2 Assay for human Forkhead box A2 (FOXA2) (AID 2282942). As to conditions: HepG2 cis-reporter transcription factor activity, 24 h; actives raise or lower the signal. A digest of the protocol:
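HepG2 transiently transfected with a multiplexed cis-promoter reporter library read endogenous FOXA2 activity. After 24 h compound exposure, reporter mRNA was quantified by RT-PCR, HpaI digestion and capillary electrophoresis. Bidirectional fit against DMSO.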

Test [6] is described as follows: ATG_FoxO_CIS: Attagene CIS-FACTORIAL HepG2 Assay for human Forkhead box O (FoxO) (AID 2282943). As to conditions: HepG2 Attagene cis-reporter, FoxO element, mRNA; actives raise or lower the signal. The method, boiled down:
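HepG2, transient MRTU transfection (cis element, endogenous TFs). Dose 24 h. TriZol RNA → oligo(dT) RT → PCR → 6-FAM primer extension → HpaI cut → CE. Gain/loss vs DMSO.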

The nature of test [7]: ATG_GATA_CIS: Attagene CIS-FACTORIAL HepG2 Assay for human GATA Binding Protein (AID 2282944). As to conditions: HepG2 GATA cis-element reporter, Attagene multiplex mRNA; actives raise or lower the signal. A digest of the protocol:
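Reporter transcripts from a GATA cis-regulated unit, among multiplexed reporters in transfected HepG2 cells, were measured by RT-PCR with capillary electrophoresis after 24 h dosing. Induction or loss scored relative to DMSO.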

A short description of test [8]: ATG_GLI_CIS: Attagene CIS-FACTORIAL HepG2 Assay for human Zinc Finger Protein GLI1 (AID 2282945). The settings on record: HepG2, Attagene cis-factorial reporter mRNA, GLI element; actives raise or lower the signal. The method, boiled down:
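Bidirectional curve fits relative to DMSO, using reporter mRNA levels from RT-PCR plus capillary electrophoresis. Cells were HepG2 transiently carrying cis-regulated reporter constructs, harvested 24 h after dosing.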

In test [9] the target is Bile acid receptor (Homo sapiens) (UniProt Q96RI1). Put plainly: ATG_IR1_CIS: Attagene CIS-FACTORIAL HepG2 Assay for human Nuclear Receptor Subfamily 1 Group H Member 4 (NR1H4), IR1 submotif (AID 2282946). The settings on record: IR1 reporter transcription, actives raise or lower the signal. The method, boiled down: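 Cells (human HepG2) carry transiently transfected cis-promoter reporter transcription units. Compounds are incubated 24 h, total RNA is reverse-transcribed and amplified, and labelled fragments are resolved by capillary electrophoresis. Curves use DMSO as baseline.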

A short description of test [10]: ATG_GRE_CIS: Attagene CIS-FACTORIAL HepG2 Assay for human Glucocorticoid Response Elements (GRE) (AID 2282947). The settings on record: HepG2 GRE cis-reporter, Attagene multiplex mRNA; actives raise or lower the signal. The method, boiled down: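 Transient MRTU transfection of human HepG2 liver cells; cis-regulated reporters report endogenous factors. 24 h dosing → RNA isolation → RT-PCR → 6-FAM primer extension → HpaI cut → CE fragment analysis. Bidirectional fit, DMSO negative control.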

Active and inactive are the calls of the source. The calls were made as follows: active = hit-call score of the fitted dose curve at least 0.9, where 1 is the maximum; inactive = score below 0.9.

What is called AC50 is the midpoint of the concentration-response curve, whichever way the signal moves.

Hepatocyte nuclear factor 3-beta (Homo sapiens), sequence (Q9Y261 whole entry, looked up): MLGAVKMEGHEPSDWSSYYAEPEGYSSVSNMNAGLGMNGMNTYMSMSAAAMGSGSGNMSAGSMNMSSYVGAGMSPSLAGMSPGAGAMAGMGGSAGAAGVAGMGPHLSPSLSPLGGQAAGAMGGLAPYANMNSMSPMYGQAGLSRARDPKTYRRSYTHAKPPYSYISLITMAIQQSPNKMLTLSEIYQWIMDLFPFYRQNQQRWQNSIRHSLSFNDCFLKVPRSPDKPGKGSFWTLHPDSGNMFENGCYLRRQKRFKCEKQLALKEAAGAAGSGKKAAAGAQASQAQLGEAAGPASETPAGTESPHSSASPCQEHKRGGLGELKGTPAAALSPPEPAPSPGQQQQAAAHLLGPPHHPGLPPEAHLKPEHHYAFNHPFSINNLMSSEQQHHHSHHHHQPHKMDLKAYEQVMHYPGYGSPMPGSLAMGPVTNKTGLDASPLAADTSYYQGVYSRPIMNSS
Bile acid receptor (Homo sapiens), sequence (Q96RI1 whole entry, looked up, the tested form may be a part): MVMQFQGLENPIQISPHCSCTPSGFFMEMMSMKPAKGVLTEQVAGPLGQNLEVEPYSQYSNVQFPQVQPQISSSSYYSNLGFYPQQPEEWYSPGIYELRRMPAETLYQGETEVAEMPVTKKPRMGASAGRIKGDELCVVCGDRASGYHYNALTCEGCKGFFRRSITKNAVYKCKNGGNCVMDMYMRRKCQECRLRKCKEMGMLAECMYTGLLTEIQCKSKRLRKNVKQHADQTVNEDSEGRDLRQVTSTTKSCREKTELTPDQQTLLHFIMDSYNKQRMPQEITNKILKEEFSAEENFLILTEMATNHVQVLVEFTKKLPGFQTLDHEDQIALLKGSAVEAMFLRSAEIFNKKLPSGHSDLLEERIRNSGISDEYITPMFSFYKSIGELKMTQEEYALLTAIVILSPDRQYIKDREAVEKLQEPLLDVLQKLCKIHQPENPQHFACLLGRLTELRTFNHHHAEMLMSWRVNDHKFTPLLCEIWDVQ

Regarding `O=C(Nc1ccc2[nH]ccc2c1)c1cc2cc(F)ccc2n1Cc1cccc(F)c1`, the half-maximal activity concentration (AC50) in test [1] was 11 µM (active); in test [2], 13.7 µM (active); in test [9], 2.93 µM (active); in test [10], 17.6 µM (active). Also, the compound was classed as inactive in test [3], in [4], in test [5], in test [6], in test [7] and in test [8].
With `CN(CCCC(=O)c1cccnc1)N=O`, the compound was classed as inactive in test [1], in [2], in test [3], in test [4], in test [5] and in test [6]. Also, the call in test [7], in [8], in [9] and in test [10] was inactive.
For `OCC(O)CCl` (configuration not stated), the result in test [1], in [2], in test [3], in test [4], in test [5] and in test [6] was inactive. Besides, the outcome in [7], in test [8] and in [10] was inactive.
Turning to `NNC(=S)NN`, the result in test [1], in [2], in test [3], in test [4], in test [5] and in test [6] was inactive. Besides, the result in test [8] was inactive.
Take `COc1ccc(C=O)cc1`: the call in [1], in test [2], in test [3], in [4], in test [5] and in [6] was inactive. For the same compound, the outcome in [7], in test [8] and in [10] was inactive.
As to `Cc1ccc(N)cc1Cl`, the result in [1], in test [2], in [3], in [4], in test [5] and in [6] was inactive. Besides, the call in test [8] was inactive.
As for `COc1cccc(C=O)c1`, the call in test [1], in test [2], in test [3], in test [4], in test [5] and in test [6] was inactive. Moreover, the compound was classed as inactive in test [7], in [8] and in test [10].
As to `CCOP(=O)(CN(CCO)CCO)OCC`, the compound was called inactive in test [1], in test [2], in test [3], in [4], in test [5] and in [6]. In addition, the compound was classed as inactive in test [7], in test [8] and in test [10].
For the compound `ClCCBr`, the outcome in [1], in test [2], in test [3], in test [4], in test [5] and in test [6] was inactive. Besides, the call in [8] was inactive.
Regarding `Nc1ccc(-c2ccc(N)c(Cl)c2)cc1Cl`, the outcome in [1], in [2], in test [4], in test [5], in test [6] and in test [7] was inactive. The compound was called inactive in test [8] and in test [10]. For the same compound, the half-maximal activity concentration (AC50) in [3] is 3.86 µM (active).
In the case of `COc1ccc(C=O)cc1OC`, the call in [1], in [2], in test [4], in [5], in test [6] and in test [8] was inactive. Also, the AC50 in [3] was 15.2 µM (active).
`O=P(O)(O)CN(CP(=O)(O)O)CP(=O)(O)O`: the compound was classed as inactive in test [1], in [2], in test [3], in test [4], in test [5] and in test [6]. Moreover, the outcome in test [7], in test [8] and in [10] was inactive.
`Cc1ccc2ccccc2c1C`: the result in test [1], in test [2], in test [3], in test [4], in test [5] and in test [6] was inactive. For the same compound, the compound was classed as inactive in [7], in [8] and in [10].
On to `ClC(Cl)=C(Cl)C(Cl)=C(Cl)Cl`, for which the concentration at half-maximal activity (AC50) was 131 µM (active) in test [1], 180 µM (active) in test [6], 158 µM (active) in [8] and 165 µM (active) in test [10]. The compound was classed as inactive in test [2], in [3], in [4], in test [5] and in test [7].
In the case of `O=C/C=C/c1ccccc1`, the call in test [1], in test [2], in [4], in [5], in test [6] and in [7] was inactive. Moreover, the compound was classed as inactive in [8] and in test [10]. Moreover, in test [3], the half-maximal activity concentration (AC50) is 35 µM (active).
Take `CCCCCCCCC(=O)NCc1ccc(O)c(OC)c1`: the outcome in test [1], in [2], in test [3], in [4], in test [5] and in test [6] was inactive. The compound was classed as inactive in test [7], in [8] and in test [10].
For the compound `COP(=S)(OC)Oc1cc(Cl)c(Cl)cc1Cl`, the call in test [1], in test [2], in test [4], in test [5], in test [6] and in [7] was inactive. Besides, the outcome in [8] and in [10] was inactive. In test [3], the AC50 was 75.6 µM (active).
Consider `CC(=O)C(Cl)C(=O)N(C)C` (configuration not stated), for which the result in test [1], in test [2], in test [3], in test [5], in [6] and in [7] was inactive. For the same compound, the call in test [8] and in [10] was inactive. Moreover, in test [4], the AC50 was 100 µM (active).
As to `CC(C)(c1ccc(OCC2CO2)cc1)c1ccc(OCC2CO2)cc1` (configuration not stated), in [1], the half-maximal activity concentration (AC50) is 33.4 µM (active). Also, the result in test [2], in test [3], in [4], in [5], in test [6] and in test [7] was inactive. Moreover, the compound was classed as inactive in [8] and in [10].
For the compound `COc1cc(OC)nc(NC(=O)NS(=O)(=O)c2ncccc2C(=O)N(C)C)n1`, the outcome in test [1], in test [2], in test [3], in test [4], in [5] and in [6] was inactive. Also, the compound was classed as inactive in [7], in test [8] and in test [10].
As to `CCCCC(CC)CO[N+](=O)[O-]` (configuration not stated), the result in test [1], in test [2], in test [3], in [4], in test [5] and in test [6] was inactive. Further, the compound was classed as inactive in test [7], in [8] and in test [10].
`COC(=O)Cc1ccccc1`: the outcome in [1], in test [2], in test [3], in [4], in test [5] and in test [6] was inactive. The outcome in test [7], in [8] and in [10] was inactive.
As for `CC(C#N)CCC#N` (configuration not stated), the compound was classed as inactive in [1], in [2], in [3], in [4], in test [5] and in [6]. The call in test [7], in [8] and in [10] was inactive.
`Cc1cc(Cl)ccc1O[C@H](C)C(=O)O`: the call in [1], in [2], in test [3], in test [4], in test [5] and in test [6] was inactive. In [8], the compound was classed as inactive.
On to `O=Cc1cccc(Oc2ccccc2)c1`, for which the compound was called inactive in test [1], in [2], in [3], in test [4], in test [5] and in test [6]. The compound was classed as inactive in test [7], in [8] and in test [10].
For `CCC[CH2][Sn]([CH2]CCC)([CH2]CCC)[O]C(=O)c1ccccc1`, the result in test [1], in test [2], in test [4], in test [5], in [6] and in test [7] was inactive. The compound was classed as inactive in test [8] and in [10]. The concentration at half-maximal activity (AC50) in test [3] was 0.0334 µM (active).
In the case of `O=C1C(Cl)=C(Cl)C(=O)c2ccccc21`, the compound was classed as inactive in test [1], in test [2], in [4], in test [5], in [6] and in test [7]. Besides, the compound was classed as inactive in test [8] and in [10]. Besides, the AC50 in [3] is 5.75 µM (active).
In the case of `CCCCCCCCSC(=O)Oc1cc(Cl)nnc1-c1ccccc1`, the outcome in test [1], in test [2], in test [3], in test [5] and in test [8] was inactive. Further, the concentration at half-maximal activity (AC50) in test [4] was 162 µM (active); in test [6], 141 µM (active).
